High-throughput results deposited in PubChem BioAssay by National Center for Advancing Translational Sciences (NCATS).
rTrxR1 inhibitor: inhibitors of rat thioredoxin reductase 1. recombinant rTrxR1, NADPH fluorescence consumption, selenite substrate. Potency, µM (series often up to 114 µM), actives largely listed as inhibitors. 390,000 tested, 1% active; also: nearly all actives have a fitted effect of over 65% in size
Target sequence (O89049 whole entry, looked up): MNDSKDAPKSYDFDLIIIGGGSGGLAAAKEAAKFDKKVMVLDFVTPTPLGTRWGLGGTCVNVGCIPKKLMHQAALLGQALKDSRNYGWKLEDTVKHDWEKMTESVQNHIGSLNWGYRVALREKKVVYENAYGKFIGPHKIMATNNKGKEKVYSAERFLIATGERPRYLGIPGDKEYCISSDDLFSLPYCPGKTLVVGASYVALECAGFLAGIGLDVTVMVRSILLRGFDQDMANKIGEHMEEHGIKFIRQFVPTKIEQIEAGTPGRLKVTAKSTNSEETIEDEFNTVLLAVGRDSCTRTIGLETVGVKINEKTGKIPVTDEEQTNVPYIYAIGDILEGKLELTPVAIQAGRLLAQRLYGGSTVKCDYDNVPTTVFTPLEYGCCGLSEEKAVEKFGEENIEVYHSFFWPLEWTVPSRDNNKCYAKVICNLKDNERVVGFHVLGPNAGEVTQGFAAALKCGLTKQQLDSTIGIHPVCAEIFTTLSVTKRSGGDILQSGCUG
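Rat TrxR1 (90 nM in the dispensed reagent) was pre-reduced with 400 uM NADPH for 5 min at room temperature, then incubated with compound for 15 min. After 400 uM selenite was added, NADPH fluorescence (Ex 340/Em 450 nm) was followed for 8 min.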
TrxR1 substrate: substrates of rat thioredoxin reductase 1. 390,000 tested, 0.01% active. Potency, µM (series often up to 114 µM). purified TrxR1 substrate turnover, NADPH consumption readout. AID 588456; also: nearly all actives have a fitted effect of over 50% in size
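Rat TrxR1, dispensed at 90 nM, was prereduced with 400 uM NADPH (final) for 5 min at ~22 deg C, then incubated with compound 15 min before 400 uM selenite. A first-read NADPH fluorescence drop versus no-compound background flagged substrates.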
mIDH1 inhibitor: human IDH1 R132H inhibition | O75874 | IDH1-R132H enzyme, NADPH consumption, diaphorase/resazurin fluorescence | Potency, µM (titrated, usually from 76.6 µM), hits mostly inhibitors | 390,000 tested, 0.093% active | AID 602179; also: nearly all actives have a fitted effect of over 65% in size
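IDH1-R132H (0.5 ug/mL dispensed) in pH 7.5 Tris buffer was preincubated 30 min with compound, then given a substrate mix of 0.016 mM NADPH and 2 mM alpha-KG for 80 min at room temperature; remaining NADPH was read by diaphorase/resazurin fluorescence.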
Giardia killer: kills Giardia lamblia; Giardia lamblia trophozoite viability; activity change, % at 7.66 µM, hits read low; 340,000 tested, 0.15% active; AID 540267; in the data active = activity change below about -80%; inconclusive = between about -30% and that limit;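 also: parasites exposed to compound for two days anaerobically before the ATP read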
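Anaerobic 48 hrs incubation at 37 deg C of 100 trophozoites/well with test compounds; ATPLite 1-Step luminescence, 15-30 min RT, reports cellular ATP as viability.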
IL-2 act: activators of IL-2. IL-2 activation reporter assay, cell-based qHTS; stimulated with anti-CD3/CD4/CD28 beads; in transgenic mouse T cells. activation, % (series mostly up to about 46 µM). 360,000 tested, 0.065% active; in the data active = activation above about 50%; inconclusive = mostly about 30% to 49%
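EGFP and DsRed fluorescence is measured by plate cytometry in unstimulated transgenic mouse T cells exposed to compound for 60 minutes, then stimulated 18 hours at 37 degrees C with anti-CD3/anti-CD4 beads plus anti-CD28.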
BRCA1 expr up: BRCA1 expression activation; MCF7-BRCA1-FFLuc reporter, luminescence, 48 h; response scale: scaled: vehicle 0%, 10 µM genistein 100%; Potency, µM (top dose mostly 46.1 µM), usual class: activators; 380,000 tested, 1.1% active; also: nearly all actives have a fitted effect of over 80% in size
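48 h compound treatment of MCF7-BRCA1-FFLuc cells (phenol-red free MEM, 37 °C), then 15 min with luciferase substrate and luminescence imaging.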
A number is an active result; n = inactive; u = inconclusive; x = not tested or not shown. Sampled rows, rich in hits. Any-hit rate of the full collection: about 2.2%. Unless noted, calls follow the shape of the dose curve; as a rule, active = well fitted curve in the direction sought with a large enough effect; inconclusive = small, poorly fitted or top-dose-only effect, or another doubt; inactive = no such curve, though single readings can be large; an effect the other way counts as inactive or inconclusive.

SMILES | rTrxR1 inhibitor | TrxR1 substrate | mIDH1 inhibitor | Giardia killer | IL-2 act | BRCA1 expr up
O=C(Nc1ncc([N+](=O)[O-])s1)c1ccccc1Br | n | n | n | -92.6 | n | n
COc1cccc(NC(=O)c2nc(S(C)(=O)=O)ncc2Cl)c1 | 8.9µM | n | n | n | n | n
O=C(NC(=S)Nc1ccc(S(=O)(=O)Nc2nccs2)cc1)c1ccc(F)cc1 | 22µM | n | n | u | n | n
CCc1nnc(NS(=O)(=O)c2ccc(NC(=S)NC(=O)/C=C/c3ccc(F)cc3)cc2)s1 | 50µM | n | n | n | n | n
C/C(=N\NC(=O)c1ccccc1)c1ccccc1Br | n | n | n | n | n | 11µM
CSc1ccccc1NC(=O)c1ccc(N2CCCC2=O)cc1 | n | n | n | n | n | 10µM
CCOc1ccc(OCC)c(NC(=O)CCC(=O)N2CCOc3ccccc32)c1 | n | n | n | x | x | x
CN1CCN(c2ccc(NC(=O)c3ccc([N+](=O)[O-])o3)cc2Cl)CC1 | n | n | n | u | n | n
CCOC(=O)N1CCN(C(=O)CN2C(=O)/C(=C\c3cccc(OC)c3)SC2=S)CC1 | n | n | x | n | x | n
CC(C(=O)NCc1ccccc1F)n1ccc2cc(S(=O)(=O)N3CCCC3)ccc21 (configuration not stated) | n | n | n | x | x | x
c1ccc(-c2csc3ncnc(Sc4nnnn4-c4ccccc4)c23)cc1 | n | n | x | x | x | n
CCOC(=O)C1=C(COC(=O)/C=C/c2ccccc2)NC(=O)NC1C (configuration not stated) | n | n | n | n | n | n
Nc1nnc(-c2cc3ccccc3oc2=O)s1 | n | n | n | n | n | 7.94µM
O=C(Nc1ccc(N2CCOCC2)cc1Cl)C1CCN(C(=O)OCc2ccccc2)CC1 | n | n | n | n | n | n
COc1ccccc1NC(CC(=O)c1ccccc1)C(=O)OCC(=O)c1ccc(Br)cc1 (configuration not stated) | 71µM | n | n | n | n | n
Cc1ccc(C(=O)CN2C(=O)NC3(CCCCCC3)C2=O)c(C)c1 | n | n | n | n | n | 6.3µM
Cc1ccc(-c2nc3ncccc3o2)cc1NC(=O)c1ccc([N+](=O)[O-])o1 | n | n | n | -91 | n | n
Clc1ccc(OCc2cn3ccccc3n2)c2ncccc12 | n | n | n | n | n | 3.16µM
O=C(Nc1ccc(C(=O)N2CCCCC2)cc1)c1ccc(Br)cc1 | n | n | n | n | n | n
Nc1c(-c2nc(-c3ccccc3)cs2)c2ccccn2c1C(=O)c1ccc2c(c1)OCO2 | n | n | x | x | x | x
Cn1c(=O)c2sccc2n2c(CCCC(=O)Nc3ccc(Oc4ccccc4)cc3)nnc12 | n | n | n | x | x | x
CCc1ccc(C(=O)NC(=S)Nc2ccc3c(c2)OCCO3)cc1 | u | n | n | n | n | 6.31µM
CC(=O)Nc1ccc(-c2csc(NCc3ccco3)n2)cc1 | n | n | n | n | n | u
CCN(Cc1ccccc1)C(=O)c1c(C)oc2ncn(C)c(=O)c12 | n | n | n | x | x | n
Cc1cc(-c2csc(N)n2)c(C)n1C | u | n | n | n | n | n
SMILES | rTrxR1 inhibitor | TrxR1 substrate | mIDH1 inhibitor | Giardia killer | IL-2 act | BRCA1 expr up
COc1ccc(OC)c(CCNC(=O)c2cc3c(=O)n(C)c4ccccc4c3n2C)c1 | n | n | n | x | x | n
COc1ccc(Nc2oc(/C=C/c3cccc(OC)c3)nc2C#N)cc1 | n | n | n | x | x | n
N#C/C(=C\c1ccc(-c2cc(Cl)ccc2Cl)o1)C(=O)Nc1cccc2ncccc12 | u | n | x | x | x | x
CCOc1ccc(-c2ncnn2-c2sc3c(c2C#N)CCCCC3)cc1 | n | n | n | x | x | x
O=C(Nc1cccc(S(=O)(=O)N2CCCCC2)c1)c1ccc([N+](=O)[O-])o1 | n | n | n | -96 | n | n
CC(C)(C)S(=O)(=O)c1cnc(-c2ccc(Cl)cc2)nc1N | n | n | n | n | n | 2.8µM
COc1cccc(CNC(=O)C2CCCN(S(=O)(=O)c3ccc4c(ccn4C)c3)C2)c1OC (configuration not stated) | n | n | n | x | x | x
Cc1ccc(C2C(C#N)=C3N=C(N)c4ccccc4N3C3=C2C(=O)CCC3)cc1 (configuration not stated) | n | n | n | n | n | n
CCCc1cc(C(=O)Nc2ccc(F)c(Cl)c2)no1 | n | n | n | n | n | 11µM
COc1ccc2cc3cc(C(=O)NCCC(C)C)oc3nc2c1 | n | n | n | n | n | n
CC(=O)c1ccc(N(C(=O)CNC(=O)c2ccco2)C(C(=O)NC2CCCC2)c2ccco2)cc1 (configuration not stated) | n | n | n | n | n | n
